Screening results as filed in PubChem.
Hits are enriched below; roughly 4.7% of the tested compounds scored in any of these assays.
HSF1 inhib – HSF1 inhibition; NIH3T3-HGL HSE-luciferase, MG132-induced, luminescence 8 h; stronger effect = lower value; activity change, negative = inhibition, % at 7.5 µM (by protocol); hit rate 0.77% among 300,000;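 active = more than half of replicate wells show activity change below -50%, luminescence cut by over half; inconclusive = some wells, but at most half, below -50%; inactive = no replicate well below -50%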;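 note: luciferase reports HSF-1 transcriptional activity via heat shock element; 0% = median of DMSO wells and -100% = zero luminescence signal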
LMP1 NFkB inh – Epstein-Barr LMP1 NF-kappaB reporter inhibition | hit rate 0.69% among 350,000 | LMP1-induced NF-kappaB luciferase reporter cells, luminescence | inhibition, % at 12.5 µM | AID 504558; in the data active = inhibition above about 41%; inconclusive = no clear call, values can overlap the other calls;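 note: 0% = neutral control wells and 100% = reference inhibitor control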
HSP90 inh – blocks HSP90-mediated luciferase refolding in reticulocyte lysate; Rabbit reticulocyte lysate, luciferase refolding luminescence, 3 h; inhibition, % at 5.6 µM; hit rate 0.91% among 290,000; AID 1789;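 active = inhibition above the screen-wide mean plus 3 SD, computed separately per campaign, cut at about 16% in these data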;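 note: 0% = DMSO wells and 100% = 60 µM geldanamycin wells; inhibitors lower the luminescence because luciferase stays unfolded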
HSF1 activator – increases HSF-1 driven luciferase reporter signal; NIH3T3-HGL HSF-1 luciferase reporter, MG132, 8 h; 100% = twice DMSO control signal; activation, % at 9 µM; hit rate 1.7% among 300,000; AID 504408;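 active = mean replicate activation of at least 50% with a set share of replicates each reaching 50%; inconclusive = only one of those two conditions met; inactive = mean below 50% and too few replicates reaching it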;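 note: 0% = median of the neutral control wells and 100% = twice that signal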
TWEAK Fn14 block – blocks TWEAK-Fn14 interaction in a reporter cell assay; TWEAK-stimulated Fn14 reporter cells, luciferase luminescence, 8 h; inhibition, % at 10 µM; hit rate 2% among 360,000; in the data active = inhibition above about 50%
TROY NFkB inh – blocks TROY-dependent signaling in reporter cells. Q293 LMP1-TROYcd NF-kB luciferase reporter, 4 h. inhibition, % at 10 µM. hit rate 0.98% among 360,000;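 active = compounds whose plate-normalised and pattern-corrected inhibition of the luciferase reporter signal at the single screening dose is 50% or more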
The depositor's hits bear a star; ? = inconclusive; nt = no result shown.

SMILES	HSF1 inhib	LMP1 NFkB inh	HSP90 inh	HSF1 activator	TWEAK Fn14 block	TROY NFkB inh
CCn1c(C)cc(O)c(C(=O)Nc2cccc(Cl)c2)c1=O	16	-6	-5	46	-15	-22
COC(=O)c1c(C)oc2ccc(N(C(=O)c3ccncc3)S(=O)(=O)c3ccc(C)cc3)cc12	-20	26	3	-17	56*	59*
C[C@@H](NC(=O)c1coc(=O)c(Br)c1)c1ccccc1	10	-54	2	3	87*	9
O=C(CS(=O)c1ccc(C(F)(F)F)cc1[N+](=O)[O-])Oc1ccccc1 (stereo not given)	172	-13	7	238*	-12	12
CCCc1cc(C(=O)Nc2sc(C)c(CC)c2C#N)no1	-2	-4	-6	-3	-24	-26
Cc1ccc(C(=O)NC(=S)Nc2cc(-c3nc4ccccc4s3)ccc2C)cc1	16	-60	-7	59*	-4	-15
CCOc1ccc2c(c1)/C(=C(\C(Cl)=C(Cl)Cl)[N+](=O)[O-])N2	-2	-2	1	-5	9	3
COc1ccc2nc3n(c(=O)c2c1)-c1ncccc1C(=O)NC3CC(C)C (stereo not given)	nt	-5	nt	nt	76*	2
Fc1ccccc1NC(=S)N/N=C/c1ccccc1Br	-7	-19	16*	-21	28	35
CCOC(=O)[C@]12CCC=C1N(Cc1cccc3ccccc13)C(=O)[C@H](CC(=O)N1CCN(C(=O)c3ccco3)CC1)C2	nt	nt	nt	nt	11	-12
CCN(CC)CCN1C(=O)/C(=C\c2ccc(Cl)c([N+](=O)[O-])c2)SC1=Nc1ccc(OC)cc1	61	30	4	43	99*	74*
CCN(CC)c1ccc2cc(C(=O)Nc3ccccn3)c(=O)oc2c1	0	7	1	-14	87*	53*
COc1ccc(-c2csc3nc(-c4cccnc4)nc(Cl)c23)cc1OC	5	7	-1	-13	53*	36
COc1ccccc1CN1CCN(Cc2ccc3ccccc3c2)CC1	-3	4	2	-8	-9	1
CN1C(=O)N(C)c2cccc3cccc1c23	-2	6	0	3	-7	14
CCOC(=O)C1=C(c2ccccc2)NC(=O)NC1c1cc(Cl)c(O)c(OC)c1 (stereo not given)	-7	-1	-1	-28	-37	3
Cc1ccc([N+](=O)[O-])cc1S(=O)(=O)N(C(=O)c1ccncc1)c1ccc2oc3c(c2c1)CCCC3	4	2	-4	12	-2	22
Cc1ccc(OCC(=O)Nc2ccc(N3CCN(S(C)(=O)=O)CC3)cc2)cc1C	35	-6	-3	61*	-4	0
COc1cccc(/C=C/C(=O)N2CCN(S(=O)(=O)c3ccccc3)CC2)c1	nt	-3	nt	nt	3	-6
Cc1cc(C(F)(F)F)nn1CC(=O)Nc1cccnc1	5	-1	-2	6	66*	nt
Cc1ccc(NC(=O)c2sc3ncn(CC(=O)N4CCOCC4)c(=O)c3c2C)c(Br)c1	36	-7	-1	78*	-4	-22
Cc1c(CCO)c(=O)n2c([nH]c3ccccc32)c1C#N	-5	7	-2	9	3	2
Cc1ccc(C(NC(=O)C2CCN(Cc3ccc(Oc4ccccc4)cc3)CC2)c2ccccn2)cc1 (stereo not given)	nt	nt	nt	nt	1	-11
CC1(C)CC(=O)c2cnc(N3CCc4ccccc4C3)nc2C1	42	-4	-3	55*	29	-2
Cc1c(S(=O)(=O)Nc2ccc3c(c2)OCCO3)c(=O)n(C)c(=O)n1C	-6	-13	-1	-1	-9	-2
SMILES	HSF1 inhib	LMP1 NFkB inh	HSP90 inh	HSF1 activator	TWEAK Fn14 block	TROY NFkB inh
COc1ccc(CCn2c(C3CCCCC3)nc3c(c(=O)c4ccccc4n3C)c2=O)cc1	-7	nt	2	-12	0	65*
COc1cc(C(c2c(C)[nH][nH]c2=O)c2c(C)[nH][nH]c2=O)ccc1OCc1ccc([N+](=O)[O-])cc1	140	-21	8	205*	8	-29
C[C@H](c1ccccc1)N1C[C@@H](COCc2ccccc2)Oc2cc(N3CC[C@@H](N(C)C)C3)ccc2S1(=O)=O	nt	nt	nt	nt	-2	-6
COc1ccccc1C(=O)N/N=C/C(C)=C/c1ccccc1	4	-13	-4	1	-36	-25
COc1ccccc1-c1ncn(Cc2cccc(-c3ccccc3)c2)c1CC(C)C	nt	nt	nt	nt	38	46
NC(=O)CCC(C(=O)O)N1C(=O)C2C3CCC(C3)C2C1=O (stereo not given)	nt	-3	nt	nt	0	8
